Laboratory results: the supplement of paper PMC10849652
Of roughly 8,800 targets only a part is listed; those with a hit were picked by preference. About 0.5% of all pairs of compound and target were hits. Unmarked numbers belong to inactive results.

Columns and labels:
Assay in all cases: log2 fold change, soluble protein after heating vs DMSO (PISA); higher = thermal stabilisation; K562 lysate, 10 uM; active = over 0.2 and 3.5 SD of the protein, either way, in both replicates (recomputed)
lapatinib = compound: CS(=O)(=O)CCNCc1ccc(-c2ccc3ncnc(Nc4ccc(OCc5cccc(F)c5)c(Cl)c4)c3c2)o1 [lapatinib]
Summary of the method: (§1)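 Pellets of K562 cells were dounce-homogenised in PBS pH 7.4 with 1 mM MgCl2, and the crude extract was held at 1 mg/mL protein for a 30 min treatment with 10 μM compound. Aliquots were heated for 3 min over 48°C-58°C and pooled before NP-40 was added to 0.5% at 4°C. The supernatant from 21,000xg for 90 min was quantified by TMTpro 16plex LC-MS/MS with channel sums equalised. Values are reported from duplicates as log-two fold change in thermal stability relative to solvent controls.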

pictilisib = compound: CS(=O)(=O)N1CCN(Cc2cc3nc(-c4cccc5[nH]ncc45)nc(N4CCOCC4)c3s2)CC1 [pictilisib]
Summary of the method: as §1

crizotinib = compound: C[C@@H](Oc1cc(-c2cnn(C3CCNCC3)c2)cnc1N)c1c(Cl)ccc(F)c1Cl [crizotinib]
Summary of the method: as §1

[1] = compound: C[C@H](C1=CC=C(C=C1)C(=O)NC2=C3C=CNC3=NC=C2)N
Summary of the method: as §1

duvelisib = compound: C[C@H](Nc1ncnc2nc[nH]c12)c1cc2cccc(Cl)c2c(=O)n1-c1ccccc1 [duvelisib]
Summary of the method: as §1

gandotinib = compound: Cc1cc(Nc2cc(CN3CCOCC3)c3nc(C)c(Cc4ccc(Cl)cc4F)n3n2)n[nH]1 [gandotinib]
Summary of the method: as §1

tozasertib = compound: Cc1cc(Nc2cc(N3CCN(C)CC3)nc(Sc3ccc(NC(=O)C4CC4)cc3)n2)n[nH]1 [tozasertib]
Summary of the method: as §1

doramapimod = compound: Cc1ccc(-n2nc(C(C)(C)C)cc2NC(=O)Nc2ccc(OCCN3CCOCC3)c3ccccc23)cc1 [doramapimod]
Summary of the method: as §1

bafetinib = compound: Cc1ccc(NC(=O)c2ccc(CN3CC[C@H](N(C)C)C3)c(C(F)(F)F)c2)cc1Nc1nccc(-c2cncnc2)n1 [bafetinib]
Summary of the method: as §1

[2] = compound: Cc1cccc(CC(=O)N2CCc3c2ccc(-c2cn(C)c4ncnc(N)c24)c3F)n1
Summary of the method: as §1

Sequence of UniProt O43615 (O43615 whole entry, looked up): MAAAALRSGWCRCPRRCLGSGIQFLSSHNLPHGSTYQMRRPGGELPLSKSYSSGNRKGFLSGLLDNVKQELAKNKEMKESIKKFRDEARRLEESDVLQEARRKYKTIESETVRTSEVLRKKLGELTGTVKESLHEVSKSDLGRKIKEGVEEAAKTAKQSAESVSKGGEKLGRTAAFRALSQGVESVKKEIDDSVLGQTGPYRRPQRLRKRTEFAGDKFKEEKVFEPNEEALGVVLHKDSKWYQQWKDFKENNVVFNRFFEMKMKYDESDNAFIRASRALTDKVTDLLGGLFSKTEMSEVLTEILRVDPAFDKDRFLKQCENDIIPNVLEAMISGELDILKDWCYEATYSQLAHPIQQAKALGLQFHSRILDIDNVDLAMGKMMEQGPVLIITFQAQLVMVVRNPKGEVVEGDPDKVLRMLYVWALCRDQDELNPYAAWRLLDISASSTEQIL
Sequence of UniProt Q96F44 (Q96F44 whole entry, looked up): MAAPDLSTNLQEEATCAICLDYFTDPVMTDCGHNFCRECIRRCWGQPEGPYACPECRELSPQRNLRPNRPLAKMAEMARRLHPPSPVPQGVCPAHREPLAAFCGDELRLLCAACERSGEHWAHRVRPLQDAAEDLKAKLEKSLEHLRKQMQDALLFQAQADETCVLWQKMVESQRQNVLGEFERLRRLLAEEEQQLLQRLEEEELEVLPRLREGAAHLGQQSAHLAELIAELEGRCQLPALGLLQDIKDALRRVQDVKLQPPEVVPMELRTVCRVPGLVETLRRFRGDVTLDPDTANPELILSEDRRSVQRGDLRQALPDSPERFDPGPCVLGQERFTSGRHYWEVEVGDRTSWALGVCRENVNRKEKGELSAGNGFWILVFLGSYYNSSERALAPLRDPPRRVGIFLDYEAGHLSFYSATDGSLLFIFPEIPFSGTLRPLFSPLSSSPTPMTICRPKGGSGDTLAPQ
Sequence of UniProt P06753 (P06753 whole entry, looked up): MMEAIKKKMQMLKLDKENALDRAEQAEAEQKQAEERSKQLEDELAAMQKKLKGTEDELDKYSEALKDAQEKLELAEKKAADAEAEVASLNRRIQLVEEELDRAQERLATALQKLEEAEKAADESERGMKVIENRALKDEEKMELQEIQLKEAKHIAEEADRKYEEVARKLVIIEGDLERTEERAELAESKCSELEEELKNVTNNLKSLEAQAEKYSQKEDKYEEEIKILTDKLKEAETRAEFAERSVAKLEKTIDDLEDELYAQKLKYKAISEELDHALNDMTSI
Sequence of UniProt Q13769 (Q13769 whole entry, looked up): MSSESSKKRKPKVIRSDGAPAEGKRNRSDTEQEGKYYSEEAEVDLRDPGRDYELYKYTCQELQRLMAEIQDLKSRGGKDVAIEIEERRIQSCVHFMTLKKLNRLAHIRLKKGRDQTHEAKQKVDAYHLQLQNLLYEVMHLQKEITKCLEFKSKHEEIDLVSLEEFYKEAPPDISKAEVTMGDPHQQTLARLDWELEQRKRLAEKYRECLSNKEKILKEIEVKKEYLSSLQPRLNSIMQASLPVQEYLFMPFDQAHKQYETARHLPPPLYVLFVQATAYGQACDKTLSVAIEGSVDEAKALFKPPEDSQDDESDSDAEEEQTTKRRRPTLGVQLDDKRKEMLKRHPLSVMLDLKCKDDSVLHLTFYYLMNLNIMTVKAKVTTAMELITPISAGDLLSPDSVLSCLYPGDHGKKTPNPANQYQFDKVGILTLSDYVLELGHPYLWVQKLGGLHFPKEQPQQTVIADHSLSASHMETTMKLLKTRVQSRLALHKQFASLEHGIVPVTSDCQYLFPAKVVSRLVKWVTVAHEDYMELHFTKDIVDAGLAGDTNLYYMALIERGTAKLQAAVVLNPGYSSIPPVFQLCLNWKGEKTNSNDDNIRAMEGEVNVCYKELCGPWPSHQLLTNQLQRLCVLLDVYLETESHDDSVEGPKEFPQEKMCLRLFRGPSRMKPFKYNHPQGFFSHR
Sequence of UniProt Q969Z0 (Q969Z0 whole entry, looked up): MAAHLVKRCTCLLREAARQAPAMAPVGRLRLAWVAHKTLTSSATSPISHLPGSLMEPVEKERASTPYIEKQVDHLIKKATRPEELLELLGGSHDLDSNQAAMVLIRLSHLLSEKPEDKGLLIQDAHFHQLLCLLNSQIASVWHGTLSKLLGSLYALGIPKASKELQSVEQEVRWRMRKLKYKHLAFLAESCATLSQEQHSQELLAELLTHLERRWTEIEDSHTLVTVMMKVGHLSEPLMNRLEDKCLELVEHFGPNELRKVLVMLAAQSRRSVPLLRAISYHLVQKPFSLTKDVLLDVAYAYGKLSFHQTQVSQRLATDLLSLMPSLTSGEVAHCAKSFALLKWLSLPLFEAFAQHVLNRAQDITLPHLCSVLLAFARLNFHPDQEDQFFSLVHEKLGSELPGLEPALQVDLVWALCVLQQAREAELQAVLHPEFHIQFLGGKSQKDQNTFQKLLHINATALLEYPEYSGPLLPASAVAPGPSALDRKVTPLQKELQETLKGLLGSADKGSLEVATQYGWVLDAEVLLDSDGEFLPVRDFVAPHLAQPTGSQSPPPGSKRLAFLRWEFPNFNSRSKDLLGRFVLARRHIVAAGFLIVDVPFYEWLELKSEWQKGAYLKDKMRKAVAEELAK
Sequence of UniProt Q96S44 (Q96S44 whole entry, looked up): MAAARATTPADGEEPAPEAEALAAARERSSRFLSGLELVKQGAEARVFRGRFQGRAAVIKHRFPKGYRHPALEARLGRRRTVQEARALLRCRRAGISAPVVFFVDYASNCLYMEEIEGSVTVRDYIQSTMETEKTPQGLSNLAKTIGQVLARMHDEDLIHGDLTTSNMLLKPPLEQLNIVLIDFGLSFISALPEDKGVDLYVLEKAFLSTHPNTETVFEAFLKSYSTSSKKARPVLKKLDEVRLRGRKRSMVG
Sequence of UniProt Q6NXR4 (Q6NXR4 whole entry, looked up): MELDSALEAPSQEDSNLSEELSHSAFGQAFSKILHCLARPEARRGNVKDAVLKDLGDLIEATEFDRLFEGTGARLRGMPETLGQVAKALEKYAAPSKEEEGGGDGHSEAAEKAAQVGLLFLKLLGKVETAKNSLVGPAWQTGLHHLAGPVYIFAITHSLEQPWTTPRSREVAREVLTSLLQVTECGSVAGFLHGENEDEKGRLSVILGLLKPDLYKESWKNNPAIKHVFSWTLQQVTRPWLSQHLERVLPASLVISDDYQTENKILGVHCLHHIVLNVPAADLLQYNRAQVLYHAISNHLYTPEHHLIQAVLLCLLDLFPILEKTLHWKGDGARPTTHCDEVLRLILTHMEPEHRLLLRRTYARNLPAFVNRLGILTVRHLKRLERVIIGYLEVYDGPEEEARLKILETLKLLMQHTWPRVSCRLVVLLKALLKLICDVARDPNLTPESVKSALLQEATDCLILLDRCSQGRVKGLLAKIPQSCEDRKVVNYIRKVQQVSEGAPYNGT
Sequence of UniProt P04818 (P04818 whole entry, looked up): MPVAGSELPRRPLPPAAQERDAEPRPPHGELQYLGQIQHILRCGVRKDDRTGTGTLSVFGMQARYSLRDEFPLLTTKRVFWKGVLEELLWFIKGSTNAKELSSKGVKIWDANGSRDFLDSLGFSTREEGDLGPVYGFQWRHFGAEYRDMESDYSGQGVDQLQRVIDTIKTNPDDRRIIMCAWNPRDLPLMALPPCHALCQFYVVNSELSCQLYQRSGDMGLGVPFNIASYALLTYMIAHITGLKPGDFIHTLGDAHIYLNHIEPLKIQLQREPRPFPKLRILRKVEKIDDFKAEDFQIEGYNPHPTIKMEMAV
Sequence of UniProt O43156 (O43156 whole entry, looked up): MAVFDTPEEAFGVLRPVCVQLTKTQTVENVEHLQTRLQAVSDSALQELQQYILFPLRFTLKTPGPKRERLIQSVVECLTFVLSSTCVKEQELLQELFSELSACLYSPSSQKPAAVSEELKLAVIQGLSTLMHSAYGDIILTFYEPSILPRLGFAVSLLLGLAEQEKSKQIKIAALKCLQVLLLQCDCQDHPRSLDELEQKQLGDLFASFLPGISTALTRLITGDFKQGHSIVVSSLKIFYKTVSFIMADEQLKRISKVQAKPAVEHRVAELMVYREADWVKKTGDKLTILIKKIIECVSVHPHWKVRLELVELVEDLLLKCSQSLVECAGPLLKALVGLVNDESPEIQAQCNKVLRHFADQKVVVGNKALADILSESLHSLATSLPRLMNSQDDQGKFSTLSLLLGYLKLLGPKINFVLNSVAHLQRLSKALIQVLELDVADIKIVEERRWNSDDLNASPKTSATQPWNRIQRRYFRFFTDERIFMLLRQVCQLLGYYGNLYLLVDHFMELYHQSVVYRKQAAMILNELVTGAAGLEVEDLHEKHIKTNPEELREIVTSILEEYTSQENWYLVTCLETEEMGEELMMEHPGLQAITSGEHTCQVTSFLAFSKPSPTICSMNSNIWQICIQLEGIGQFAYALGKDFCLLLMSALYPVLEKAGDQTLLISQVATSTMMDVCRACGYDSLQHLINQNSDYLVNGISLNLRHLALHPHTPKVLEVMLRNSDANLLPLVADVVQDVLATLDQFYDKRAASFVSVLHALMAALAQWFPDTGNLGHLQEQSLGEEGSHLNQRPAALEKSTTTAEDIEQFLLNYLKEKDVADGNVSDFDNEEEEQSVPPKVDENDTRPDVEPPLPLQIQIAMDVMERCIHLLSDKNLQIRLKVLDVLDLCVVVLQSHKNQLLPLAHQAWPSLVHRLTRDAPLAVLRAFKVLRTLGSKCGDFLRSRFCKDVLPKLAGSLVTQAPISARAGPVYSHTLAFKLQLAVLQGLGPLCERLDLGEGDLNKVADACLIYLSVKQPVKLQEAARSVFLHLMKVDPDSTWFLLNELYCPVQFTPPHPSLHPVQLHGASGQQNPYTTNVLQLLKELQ
Sequence of UniProt Q5JUR7 (Q5JUR7 whole entry, looked up): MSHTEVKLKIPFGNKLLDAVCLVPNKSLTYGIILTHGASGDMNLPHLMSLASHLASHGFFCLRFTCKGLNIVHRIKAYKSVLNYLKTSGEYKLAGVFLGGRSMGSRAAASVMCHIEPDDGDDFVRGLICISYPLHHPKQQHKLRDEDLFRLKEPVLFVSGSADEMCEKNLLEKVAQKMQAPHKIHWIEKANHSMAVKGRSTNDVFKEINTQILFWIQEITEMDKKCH

Row | Target | log2 fold change (lapatinib) | log2 fold change (pictilisib) | log2 fold change (crizotinib) | log2 fold change [1] | log2 fold change (duvelisib) | log2 fold change (gandotinib) | log2 fold change (tozasertib) | log2 fold change (doramapimod) | log2 fold change (bafetinib) | log2 fold change [2]
1 | THOC5 (UniProt Q13769) | -0.036 | -0.007 | -0.011 | -0.024 | -0.009 | -0.021 | -0.01 | 0.02 | -0.009 | 0.035
2 | TTI2 (UniProt Q6NXR4) | -0.033 | -0.033 | -0.016 | -0.032 | -0.018 | -0.023 | 0.004 | -0.023 | -0.017 | 0.082
3 | TIMM44 (UniProt O43615) | 0.04 | 0.022 | 0.055 | 0.009 | -0.003 | 0.136 | 0.019 | 0.058 | -0.067 | 0.065
4 | TMPO (UniProt P42167) | 0.053 | 0.029 | 0.059 | 0.047 | -0.039 | -0.033 | 0.035 | -0.037 | 0.005 | -0.04
5 | TRIM11 (UniProt Q96F44) | 0.013 | -0.006 | -0.029 | -0.006 | -0.016 | -0.03 | -0.006 | 0.015 | 0.029 | -0.003
6 | TDRKH (UniProt Q9Y2W6) | -0.069 | -0.036 | -0.083 | -0.061 | -0.028 | 0.062 | 0.081 | -0.043 | 0.02 | 0.074
7 | TMPO (UniProt P42166) | 0.018 | -0.012 | 0.016 | -0.179 | 0.023 | -0.048 | 0.016 | -0.017 | -0.021 | 0.034
8 | UBTF (UniProt P17480) | -0.013 | -0.024 | -0.037 | 0.071 | -0.015 | -0.103 | 0.004 | -0.008 | -0.039 | -0.011
9 | UBR5 (UniProt O95071) | -0.003 | -0.009 | -0.055 | -0.01 | -0.004 | -0.018 | 0.001 | 0.012 | -0.047 | 0.046
10 | TP53RK (UniProt Q96S44) | -0.011 | 0.026 | 0.042 | 0.042 | -0.029 | -0.041 | -0.01 | -0.029 | -0.032 | 0.035
11 | TRIM23 (UniProt P36406) | -0.063 | -0.12 | -0.003 | -0.235 | 0.134 | 0.372 (active) | 0.026 | 0.01 | -0.088 | 0.297
12 | TYMS (UniProt P04818) | -0.007 | -0.017 | 0.002 | 0.003 | 0.018 | 0.058 | 0.011 | -0.019 | -0.005 | -0.017
13 | TUBGCP5 (UniProt Q96RT8) | 0.11 | 0.037 | -0.064 | -0.044 | 0.103 | -0.009 | 0.113 | 0.044 | -0.121 | 0.101
14 | UBAP2 (UniProt Q5T6F2) | -0.04 | -0.079 | 0.091 | -0.173 | -0.003 | 0.095 | -0.02 | -0.097 | -0.066 | 0.061
15 | TLE3 isoform 5 (UniProt Q04726) | 0.011 | 0.127 | 0.001 | -0.409 | 0.031 | -0.062 | -0.089 | -0.061 | 0.084 | 0.084
16 | TUBB4A (UniProt P04350) | -0.095 | -0.055 | -0.001 | -0.081 | 0.059 | 0.051 | -0.138 | -0.025 | -0.026 | -0.01
17 | TTC4 (UniProt O95801) | 0.006 | 0.025 | -0.073 | -0.059 | -0.001 | 0.035 | 0.009 | 0.014 | -0.001 | 0.026
18 | UBP1 (UniProt Q9NZI7) | 0.049 | -0.004 | -0.202 | 0.206 | -0.025 | -0.01 | -0.043 | 0.15 | -0.029 | -0.124
19 | UBR4 (UniProt Q5T4S7) | -0.023 | -0.015 | -0.038 | -0.017 | -0.001 | -0.08 | 0 | 0.01 | -0.038 | 0.037
20 | TBRG4 (UniProt Q969Z0) | -0.021 | -0.039 | -0.031 | 0.08 | 0.006 | -0.269 (active) | 0.038 | -0.012 | -0.029 | -0.021
21 | TPST2 (UniProt O60704) | 0.028 | 0.621 | -0.046 | -0.671 (active) | -0.029 | 0.109 | -0.043 | 0.057 | 0.022 | 0.126
22 | TBC1D20 isoform 3 (UniProt Q96BZ9) | -0.019 | -0.12 | -0.066 | -0.087 | 0.021 | -0.105 | -0.017 | -0.095 | -0.303 | 0.025
23 | TRAPPC10 (UniProt P48553) | 0 | 0 | -0.034 | -0.101 | -0.016 | 0.022 | -0.01 | -0.027 | -0.007 | 0.074
24 | TRIP13 (UniProt Q15645) | -0.015 | 0.014 | -0.028 | 0.039 | -0.01 | -0.187 | 0.005 | 0.026 | -0.029 | -0.045
25 | TBL2 (UniProt Q9Y4P3) | -0.025 | -0.002 | -0.007 | -0.068 | 0.014 | -0.053 | 0.063 | 0.032 | -0.013 | 0.055
26 | TPM3 isoform 2 (UniProt P06753) | -0.012 | 0.021 | 0.093 | 0.095 | 0.003 | -0.169 | 0.067 | 0.02 | 0.055 | -0.152
27 | TTI1 (UniProt O43156) | -0.011 | -0.044 | -0.11 | -0.075 | -0.005 | -0.113 | 0.028 | 0.045 | -0.016 | 0.056
28 | TEX30 (UniProt Q5JUR7) | -0.07 | -0.122 | -0.035 | -0.517 (active) | 0.102 | 0.007 | -0.003 | 0.036 | 0.066 | 0.069
29 | TMEM87A (UniProt Q8NBN3) | -0.007 | -0.015 | 0.016 | -0.082 | 0.012 | 0.242 (active) | -0.029 | 0.026 | -0.007 | 0.248 (active)
30 | UBXN10 (UniProt Q96LJ8) | -0.041 | 0.006 | 0.02 | -0.001 | 0.035 | 0.06 | 0.006 | -0.003 | -0.081 | -0.065
